In PubChem BioAssay AID720690 (Broad Institute, 2013):
Potency and affinity values are given separately. The source made the active and inactive calls.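 The calls were made as follows: active = every repeat run showing a signal drop whose fitted half-maximal concentration is at most twice the top tested concentration; inconclusive = repeat runs disagree, or flat partial drop, or poor fit; inactive = the rest.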

assay: HEK293T cytotoxicity, dose response, cytotoxicity control for miR-122 modulator project, cell-based, activator set, cherry-pick (AID 720690); conditions: HEK293T viability, CellTiter-Glo luminescence, 48 h; series mostly up to 26 µM

Row | SMILES | outcome
1 | COC(=O)C[C@H]1CC[C@@H]2[C@H](COc3ccc(NC(=O)c4cc(F)cc(F)c4)cc3C(=O)N2C)O1 | inactive
2 | CCC(=O)N1[C@H](CO)[C@H](c2ccccc2)[C@H]1CN(C(C)C)S(C)(=O)=O | inactive
3 | CN1C(=O)c2cc(NC(=O)c3cccs3)ccc2OC[C@@H]2O[C@H](CC(=O)NCCN3CCCCC3)CC[C@H]21 | inactive
4 | CN1C(=O)c2cc(NC(=O)c3cc(F)cc(F)c3)ccc2OC[C@@H]2O[C@@H](CC(=O)O)CC[C@@H]21 | inactive
